Source: PubChem BioAssay
KDM4E inh – qHTS Assay for Inhibitors of Human Jumonji Domain Containing 2E (JMJD2E) | actives 1.6% (n = 230,000) | AID 2147, 2009 | Potency, µM (series often up to 57.1 µM), inactives show at the highest dose activity change, negative = inhibition, most hits filed as inhibitors | JMJD2E catalytic domain, FDH-coupled NADH fluorescence (FDH is formaldehyde dehydrogenase);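 also: potency is read from the fitted curve at half-maximal effect; 0% = wells with enzyme and -100% = buffer wells without enzyme; nearly all actives have a fitted effect of over 50% in size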
CBFb-RUNX1 inh – qHTS Assay for Compounds Blocking the Interaction Between CBF-beta and RUNX1 for the Treatment of Acute Myeloid Leukemia. Potency, µM (top dose mostly 59.8 µM), for inactives: at the highest dose activity, negative = inhibition, hits mostly inhibitors. AID 1477, 2009. AlphaScreen CBFb-His/RUNX1-biotin binding, biochemical. Runt-related transcription factor 1 (Homo sapiens) + Core-binding factor subunit beta …. 230,000 tested, under 10 active; also: % of control where 0% means no effect
Target sequence (Q01196 whole entry, looked up): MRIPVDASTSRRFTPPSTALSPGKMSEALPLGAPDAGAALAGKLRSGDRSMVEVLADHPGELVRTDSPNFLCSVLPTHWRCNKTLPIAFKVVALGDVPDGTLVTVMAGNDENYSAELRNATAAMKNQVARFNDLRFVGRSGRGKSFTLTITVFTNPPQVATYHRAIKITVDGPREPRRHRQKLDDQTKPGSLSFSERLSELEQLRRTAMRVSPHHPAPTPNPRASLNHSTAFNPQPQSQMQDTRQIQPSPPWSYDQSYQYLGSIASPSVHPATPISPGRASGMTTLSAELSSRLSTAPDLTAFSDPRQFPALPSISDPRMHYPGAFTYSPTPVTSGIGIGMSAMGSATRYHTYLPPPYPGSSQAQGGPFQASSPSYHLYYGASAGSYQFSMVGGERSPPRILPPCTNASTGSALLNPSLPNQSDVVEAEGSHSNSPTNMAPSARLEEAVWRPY
Target sequence (Q13951 whole entry, looked up): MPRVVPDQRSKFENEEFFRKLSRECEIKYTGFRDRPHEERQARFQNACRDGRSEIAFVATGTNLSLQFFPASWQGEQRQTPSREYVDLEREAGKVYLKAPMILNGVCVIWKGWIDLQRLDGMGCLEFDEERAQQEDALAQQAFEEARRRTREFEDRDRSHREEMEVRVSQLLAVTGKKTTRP
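AlphaScreen binding: CBFb-His and RUNX1-biotin (30 nM each) preincubated 20 min, compound added for 15 min, then nickel and streptavidin beads for 90 min, all at room temperature. Disruption of the interaction by any mechanism counts as activity.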
Tau fluor counter – Counterscreen qHTS for Inhibitors of Tau Fibril Formation, Fluorescence Polarization; actives 0.93% (n = 280,000); Potency, µM (series often up to 57.7 µM), for inactives: at the highest dose activity change, negative = decrease; tau K18 P301L Alexa594 fluorescence, heparin fibrillization; AID 1463, 2008; also: potency is read from the fitted curve at half-maximal effect; % is scaled to controls: 0 for no effect and ±100 for the full control effect; nearly all actives have a fitted effect of over 55% in size
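Human K18 P301L tau (15 uM unlabeled plus 0.24 uM Alexa 594-labeled, final) in 100 mM sodium acetate pH 7 was mixed with compound and 20 uM heparin and incubated 6 hr at 37 C.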
Tau fibril ThT – qHTS for Inhibitors of Tau Fibril Formation, Thioflavin T Binding; Microtubule-associated protein tau (Homo sapiens), P10636; recombinant tau K18 P301L (four-repeat tau fragment), heparin-induced fibrillization, ThT fluorescence; Potency, µM (titrated, usually from 57.4 µM), for the others: at the highest dose activity, negative = inhibition, hits mostly inhibitors; actives 2.1% (n = 270,000); AID 1460, 2008; also: potency is read from the fitted curve at half-maximal effect; % is scaled to controls: 0 for no effect and ±100 for the full control effect; nearly all actives have a fitted effect of over 55% in size
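Recombinant human tau K18 fragment […] carrying P301L, 15 uM unlabeled plus 0.24 uM Alexa 594-labeled, was fibrillized with 20 uM heparin in 100 mM sodium acetate pH 7 for 6 hr at 37 C; 30 uM ThT fluorescence read after 1 hr.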
Tau FP inhib – qHTS for Inhibitors of Tau Fibril Formation, Fluorescence Polarization; Potency, µM (highest dose often 57.7 µM), for inactives: at the top dose activity, negative = inhibition, usual class: inhibitors; actives 0.39% (n = 280,000); Microtubule-associated protein tau (Homo sapiens), P10636; K18 P301L tau heparin fibrillization, Alexa594 FP, 6 h; AID 1468, 2008; also: potency is read from the fitted curve at half-maximal effect; % is scaled to controls: 0 for no effect and ±100 for the full control effect; nearly all actives have a fitted effect of over 55% in size
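Human tau K18 […] P301L fragment, 15 uM unlabeled plus 0.24 uM Alexa 594-labeled tau (final), with compound and 20 uM heparin in 100 mM sodium acetate pH 7; 6 hr at 37 C, then Alexa 594 FP read.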
Lamin A splicing – qHTS Assay for Modulators of Lamin A Splicing; Potency, µM (highest dose often 46.1 µM), inactives show top-dose ratio change, negative = inhibition, actives largely listed as inhibitors; HeLa LMNA splicing GFP/RFP minigene ratio, 48 h; AID 1487, 2009; actives 0.01% (n = 200,000); active = well fitted inhibition curve with a large enough effect in the signal ratio, with a control signal flat, not every such curve was filed as active; inconclusive = small, poorly fitted or top-dose-only effect, or effect the other way, or a change in a side signal; the % refers to the signal ratio; also: potency is read from the fitted curve at half-maximal effect; % is scaled to controls: 0 for no effect and ±100 for the full control effect
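S3 HeLa stable clones carrying a lamin A-EGFP splicing minigene plus DsRed2 were seeded at 600 cells/well in Opti-MEM with 2% FBS, pin-dosed and incubated 48 h at 37°C. Acumen cytometry (488 nm) gave the GFP/RFP total-intensity ratio.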
Starred values were filed as active, the others as inactive; ? = inconclusive; nt = not tested or not shown; [ ] = another dose, or the depositor's remark. Rows were chosen to be rich in hits. Some 3.2% of all compounds tested hit in one or more screens of this group. Unless noted, calls follow the shape of the dose curve; as a rule, active = well fitted curve in the direction sought with a large enough effect; inconclusive = small, poorly fitted or top-dose-only effect, or another doubt; inactive = no such curve, though single readings can be large; an effect the other way counts as inactive or inconclusive.

SMILES	KDM4E inh	CBFb-RUNX1 inh	Tau fluor counter	Tau fibril ThT	Tau FP inhib	Lamin A splicing
O=C(Nc1cccc(-c2csc(-c3ccccc3)n2)c1)c1cccs1	?	4%	?	?	14µM*	?
Cc1nc2sc(C#N)c(N)c2c2c1CCCC2	?	3%	-10%	-9%	-5%	8%
CNC(=O)c1ccc(-c2sc3nc(N4CCOCC4)c4c(c3c2N)CC(C)(C)OC4)o1	?	-1%	?	?	2%	0%
O=C1C=C(O)c2cccc(O)c2C1=O	7.9µM*	nt	-14%	?	-5%	nt
Cc1ccc(S(=O)(=O)N(C)Cc2nc(-c3ccccc3)oc2C)cc1	nt	nt	-13%	-15%	5%	5%[46 µM]
Cc1cccc(NC(=O)C2CCCN2S(=O)(=O)c2ccc3nc(-c4ccccc4)[nH]c3c2)c1 (stereo unspecified)	nt	nt	20µM*[quencher]	1%	?	nt
COc1ccc(Nc2oc(COc3ccc(C)cc3)nc2C#N)cc1	-4%	-16%	?	?	6%	?
O=[N+]([O-])c1ccc(N/N=C/c2ccc(O)c(O)c2O)c(S(=O)(=O)N2CCOCC2)c1	7.9µM*	?	?	4µM*	10µM*	-8%[46 µM]
COc1ccc(C)cc1N=Nc1ccc(O)c2ncccc12	25µM*	?	?	?	3%	nt
NC(N)=N/N=C/c1cccc([N+](=O)[O-])c1O	1%	-2%	-8%	-2%	0%	nt
C=CS(=O)(=O)c1ccc(Oc2ccc(S(=O)(=O)C=C)cc2)cc1	3%	-11%	-20%	2µM*	?	?
N#CC(c1ccccc1O)N1N=C(c2ccccc2)CC1c1ccccc1 (stereo unspecified)	32µM*	4%	?	?	4%	nt
O=C(/C=C/c1ccc(O)c(O)c1)c1ccc(O[C@@H]2O[C@H](CO)[C@@H](O)[C@H](O)[C@H]2O)c(O)c1O	nt	-13%	nt	nt	nt	nt
O=C(Nc1cccc(Cl)c1)Nc1ccc2c(c1)OCO2	8%	-6%	14µM*[quencher]	?	16%	?
COc1cccc(N/N=C/c2cccc(Br)c2O)c1	?	-9%	18µM*[quencher]	18µM*	0%	nt
COc1cccc2c1CCCC2CCCN1CCN(C2CCCCC2)CC1 (stereo unspecified)	nt	5%	nt	nt	nt	nt
CC(=O)N[C@H]1CSSC[C@@H](C(=O)N2CCC[C@H]2C(=O)N2CCC[C@H]2C(=O)N[C@@H](CCCCN)C(=O)N[C@@H](CC(=O)O)C(N)=O)NC(=O)CNC(=O)[C@H](Cc2c[nH]c3ccccc23)NC(=O)[C@H](CCCNC(=N)N)NC(=O)[C@@H](Cc2ccc(Cl)c(Cl)c2)NC(=O)[C@H](Cc2cnc[nH]2)NC(=O)[C@H](CCC(=O)O)NC1=O	nt	22%	nt	nt	nt	nt
COc1ccc(-c2nn(C)c3sc(C(=O)Nc4cccc(F)c4)cc23)cc1OC	nt	nt	?	-6%	13µM*	?
Cc1cccc(CCNC(=O)c2c[nH]c3ccc(S(=O)(=O)Nc4ccccc4F)cc3c2=O)c1	nt	nt	?	14%	7.1µM*	?
Cc1nc(-c2cccc(NC(=O)c3cccs3)c2)cs1	-5%	-9%	-19%	?	-3%	-11%
N#CC1=C2SCN(C3CCCCC3)CN2C(=O)CC1c1c(F)cccc1Cl (stereo unspecified)	nt	nt	-19%	32µM*	?	nt
CC(C)(C)C(=O)Nc1ccc2nc(SCC(=O)N3CCc4ccccc43)sc2c1	nt	nt	-17%	-15%	-6%	-9%[46 µM]
CCOc1ccccc1C(=O)Nc1ccc2nc3c(c(Nc4ccc(OC)c(OC)c4)c2c1)CCCC3	nt	nt	?	10µM*	5%	nt
COc1ccc(NC(=O)/C=C/c2ccccc2[N+](=O)[O-])c(OC)c1	-6%	-14%	?	13µM*	10%	-1%
CN(C)c1nc(N)nc(CSc2nc3cc(Cl)ccc3o2)n1	4%	0%	0%	-12%	-1%	4%
SMILES	KDM4E inh	CBFb-RUNX1 inh	Tau fluor counter	Tau fibril ThT	Tau FP inhib	Lamin A splicing
COC1=CC(=O)C(C(=O)c2ccccc2)=CC1=O	?	nt	6.3µM*[quencher]	3.2µM*	10µM*	-10%
COc1cc2c(C#N)c(N3CCCC3)nc(N)c2c(N)n1	?	11%	?	?	11%	nt
NC(=O)c1sc(=S)n2c1[nH]c(=O)c1sccc12	-9%	13%	-26%	11µM*	1%	8%[46 µM]
Cc1nc2c(C)cccc2cc1C(=O)N/N=C/c1ccc(N(C)C)cc1	-25%	-18%	?	10µM*	0%	?
CCN(CC)c1ccc(/C=N/NC(=O)c2ccco2)cc1	?	-2%	?	?	8%	?
O=[N+]([O-])c1ccc(/C=N/NC(=S)Nc2ccccc2)o1	-2%	-20%	-7%	-3%	3%	-7%
Brc1ccc2nc(SCCOc3ccccc3)[nH]c2c1	nt	nt	14µM*[quencher]	?	28µM*	nt
Cc1ccc2[nH]c3c(c2c1)CN(C(=O)CN1CCN(c2cccc(C)c2C)CC1)CC3	22µM*	-5%	?	?	-2%	?
O=C(CNc1cccc(C(F)(F)F)c1)N/N=C/c1cn(-c2ccccc2)nc1-c1ccccc1	-27%	7%	?	0%	8.9µM*	?
CC(=C1C(=O)c2ccccc2C1=O)N1CCN(C/C=C/c2ccccc2)CC1	-4%	-4%	-29%	22µM*	-2%	-1%
CC(C)[C@H](O)CC[C@@H](C)C1CC[C@H]2C3CC=C4C[C@@H](O)CC[C@]4(C)C3CC[C@]12C (stereo partly specified)	nt	10%	1%	-10%	-9%	nt
Cc1ccc(NC(=O)/C(=C\c2ccc([N+](=O)[O-])cc2)NC(=O)c2ccccc2)cc1	-1%	1%	-22%	-13%	8%	4%
Cc1cc(/C=N/n2cnnc2)c(O)c([N+](=O)[O-])c1	-1%	-10%	-6%	4µM*	11%	?
CN(C)c1ccc(/C=C/c2ccc3ccccc3n2)cc1	22µM*	?	?	?	4%	nt
COc1ccc(N=C2SCC(c3ccc(C)cc3)=NN2CCO)cc1	-16%	-10%	?	?	13%	nt
O=C(CSc1c2c(nc3ccc(Cl)cc13)CCCC2)N1CCN(c2ccc(Cl)cc2)CC1	nt	nt	-15%	?	-11%	nt
CC(=O)Nc1ccc(NC(=O)/C=C/c2ccc3c(c2)OCO3)cc1	?	11%	-12%	?	-2%	?
